Experimental findings from PubChem BioAssay (Tox21) are described below.

Records with an inconclusive call do not appear. Active and inactive are the calls of the source. Unless noted, calls follow the shape of the dose curve; as a rule, active = well fitted curve in the direction sought with a large enough effect in the repeat runs; inconclusive = weak or mixed curves; inactive = no such curve, though single readings can be large; an effect the other way counts as inactive or inconclusive. Non-standard residues stand in square brackets, D forms with d. Residues, ends and D or L forms follow the SMILES beside them. pGlu = O=C1CC[C@@H](C(=O)O)N1; Thz = O=C(O)[C@@H]1CSCN1

The nature of test [1]: qHTS assay for small molecules that induce genotoxicity in human embryonic kidney cells expressing luciferase-tagged ATAD5 (AID 651632). Also: nearly all actives have a fitted effect of over 15% in size. An outline of the steps: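 A rise in luciferase signal from ATAD5-tagged HEK293T cells marks genetic stress. Cells were exposed to compounds for 16 hr at 37C, 5% CO2, then luciferase was quantified after a 30 min room-temperature incubation with Amplite.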

Test [2] in a line: qHTS assay for small molecules that induce genotoxicity in human embryonic kidney cells expressing luciferase-tagged ATAD5 - cell viability (AID 651634; calls by dose curve; also: nearly all actives have a fitted effect of over 25% in size; also: potency is read from the fitted curve at half-maximal effect). An outline of the steps:
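Cytotoxicity counter-readout: after 15.5 hr compound treatment at 37C, live-cell protease activity in ATAD5-luciferase HEK293T cells measured by CellTiter-Fluor fluorescence, 30 min development at 37C.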

Test [3] is described as follows: qHTS assay for small molecule disruptors of the mitochondrial membrane potential - cell viability (AID 720634; calls by dose curve;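 also: human HepG2 liver cancer cells; series mostly up to about 83 µM; nearly all actives have a fitted effect of over 20% in size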). An outline of the steps: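 Cytotoxicity was quantified from ATP content by CellTiter-Glo luminescence in the same wells as the MMP dye read-out. HepG2 (2,000 cells/well) were plated overnight and exposed to compounds for 1 hr at 37 C.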
A general note: Quantitative high-throughput screening tests each substance at several concentrations.

Test [4] can be described thus: qHTS assay to test for compound auto fluorescence at 590 nm (red) in HepG2 cells (AID 720674). An outline of the steps:
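We screened compounds on adherent HepG2 cells, incubating them for an hour at 37 C in 5% CO2 before reading emission at 590 nm under 540 nm excitation; values reflect equivalence to Rose Bengal sodium fluorescence.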

The nature of test [5]: qHTS assay to test for compound auto fluorescence at 535 nm (green) in HepG2 cells (AID 720675). Also: potency is read from the fitted curve at half-maximal effect.
A short description of test [6]: qHTS assay to test for compound auto fluorescence at 460 nm (blue) in HEK293 cells (AID 720678). An outline of the steps: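 Measured: blue fluorescence (Ex 405/Em 460 nm) of compound-treated HEK293 cells, incubated overnight at 37C with 5% CO2 and scaled to triamterene equivalents.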
Test [7] can be described thus: qHTS assay to test for compound auto fluorescence at 590 nm (red) in HEK293 cells (AID 720679). An outline of the steps: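 Using HEK293 cells at 2,000 per well, the screen added 23 nL of each compound after cell attachment and incubated overnight (37C, 5% CO2). The plate reader then captured red-label fluorescence, Ex/Em 540/590nm.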
Test [8] can be described thus: qHTS assay for small molecule disruptors of the mitochondrial membrane potential (AID 720635). Also: potency is read from the fitted curve at half-maximal effect. In short, it runs like this:
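Mitochondrial membrane potential tracked with Mito-MPS dye, red aggregates (ex 540/em 590 nm) against green monomers (ex 490/em 535 nm). Compound treatment 1 hr at 37C, dye 30 min in HepG2.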

A short description of test [9]: qHTS assay for small molecule agonists of the p53 signaling pathway - cell viability (AID 651633; calls by dose curve; also: nearly all actives have a fitted effect of over 30% in size; also: potency is read from the fitted curve at half-maximal effect). An outline of the steps:
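Viability counter-read: CellTiter-Glo luminescence (30 min, room temperature) in the same p53RE-bla plates. These plates had been exposed to compounds for 16 h at 37 C.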

Turning to `CC1(C)S[C@@H]2[C@H](NC(=O)[C@H](NC(=O)N3CCN(S(C)(=O)=O)C3=O)c3ccccc3)C(=O)N2[C@H]1C(=O)O`, the Potency entry in test [1], in test [2], in test [3], in test [4], in test [5] and in test [6] was “inactive” throughout. Moreover, in [7], the Potency entry is “inactive”.

Turning to `CCC(=O)O[C@H]1CC[C@H]2[C@@H]3CCc4cc(O)ccc4[C@H]3CC[C@]12C`, the Potency result in test [1], in [2], in test [4], in [5], in test [6] and in test [7] was “inactive” throughout. In test [8], the Potency was 11.9 µM (active).

On to `CCOC(=O)C1=C(COCCN)NC(C)=C(C(=O)OC)C1c1ccccc1Cl` (stereo not drawn), for which the Potency entry in test [1], in [2], in [3], in [4], in test [5] and in test [6] was “inactive” each time. Moreover, in [7], the Potency result is “inactive”.

Turning to `CCC(C)C(C(=O)OCC[N+](C)(CC)CC)c1ccccc1` (stereo not drawn), the Potency entry in test [9], in [2], in [3], in test [8], in test [4] and in test [5] was “inactive” throughout. The Potency result in test [6] and in test [7] was “inactive” in each case.

In the case of `O=C(O)C1CCCN1` (stereo not drawn), the Potency result in test [9], in test [2], in [3], in test [8], in test [4] and in test [5] was “inactive” throughout. Besides, the Potency entry in [6] and in test [7] was “inactive” throughout.

Consider `O=C1CSC2(CCN(CCCN3c4ccccc4Sc4ccc(Cl)cc43)CC2)N1`, for which the Potency entry in test [1], in test [3], in test [4], in test [5], in test [6] and in test [7] was “inactive” each time.

As for `CCC(=O)O[C@@H]1CC(=O)O[C@H](C)C/C=C/C=C/[C@H](O)[C@H](C)C[C@H](CC=O)[C@H](O[C@@H]2O[C@H](C)[C@@H](O[C@H]3C[C@@](C)(O)[C@@H](OC(=O)CC)[C@H](C)O3)[C@H](N(C)C)[C@H]2O)[C@H]1OC`, the Potency result in [1], in test [3], in [8], in [4], in test [5] and in test [6] was “inactive” in each case. Besides, the Potency result in [7] is “inactive”.

Consider `C[C@@H]1CCC2[C@@H](C)[C@@H](O)O[C@@H]3O[C@@]4(C)CC[C@@H]1[C@@]23OO4` (stereo partly drawn), for which the Potency result in [1], in [8], in test [4], in [5], in [6] and in test [7] was “inactive” throughout. Moreover, the Potency in test [2] is 13.3 µM (active).

As for `CCc1ccc2c(c1)N(CC(C)CN(C)C)c1ccccc1S2` (stereo not drawn), the Potency result in test [1], in [3], in test [4], in test [5], in [6] and in [7] was “inactive” each time. In test [2], the Potency is 33.5 µM (active).

Regarding `CCN(CC)CCOc1ccc(-c2nc3cc(Cl)ccc3s2)cc1`, the Potency result in [1], in test [2], in test [3], in test [4], in [5] and in test [6] was “inactive” throughout. Besides, in [7], the Potency entry is “inactive”.

With `CN1CCN(C2=Nc3ccccc3Cc3ccccc32)CC1`, the Potency result in test [1], in test [2], in [3], in test [4], in test [5] and in test [6] was “inactive” each time. In test [7], the Potency entry is “inactive”.

In the case of `CC1=C[C@H](O)CC(C)(C)[C@H]1/C=C/C(C)=C/C=C/C(C)=C/C=C/C=C(C)/C=C/C=C(C)/C=C/C1=C(C)C[C@@H](O)CC1(C)C`, the Potency result in test [1], in test [2], in test [3], in [4], in [5] and in test [6] was “inactive” in each case. The Potency result in test [7] is “inactive”.

In the case of `Cc1cccc(C)c1Nc1ncccc1C(=O)O`, the Potency entry in test [9], in test [2], in [3], in test [4], in [5] and in test [6] was “inactive” each time. The Potency result in test [7] is “inactive”.

Consider `O=C(O)CN(CC(=O)O)CC1=CC2C(=CC1=O)Oc1cc(O)c(CN(CC(=O)O)CC(=O)O)cc1C21OC(=O)c2ccccc21` (stereo not drawn), for which the Potency result in [9], in [3] and in [6] was “inactive” each time. For the same compound, in test [5], the Potency is 10 µM (active).

Regarding `CN(C)c1ccc(C(=C2C=CC(=[N+](C)C)C=C2)c2c(O)c(S(=O)(=O)[O-])cc3cc(S(=O)(=O)O)ccc23)cc1`, the Potency result in test [9], in test [3], in test [4], in [5], in [6] and in test [7] was “inactive” each time.

In the case of `O=S(=O)(O)c1cc(O)c2c(N=Nc3ccc(Nc4ccccc4)c4c(S(=O)(=O)O)cccc34)cc(S(=O)(=O)O)cc2c1`, the Potency result in test [3], in [4], in test [5], in [6] and in [7] was “inactive” in each case.

Take `CC(=O)Nc1ccc(NC(=S)NC(=O)c2ccc(C(C)(C)C)cc2)cc1`: the Potency result in test [2], in [3], in [4], in test [5], in [6] and in [7] was “inactive” each time. In test [8], the Potency was 2.11 µM (active).

For the compound `CN1CCN(CCC=C2c3ccccc3Sc3ccc(S(=O)(=O)N(C)C)cc32)CC1`, the Potency in test [2] was 29.8 µM (active). The Potency result in test [4], in test [5] and in test [6] was “inactive” in each case.

Turning to `CNC(C)[C@@H]1CC[C@@H](N)[C@@H](O[C@H]2[C@H](O)[C@@H](O[C@H]3OC[C@](C)(O)[C@H](NC)[C@H]3O)[C@H](N)C[C@@H]2N)O1` (stereo partly drawn), the Potency result in test [4], in test [5], in test [6] and in test [7] was “inactive” throughout.

`CO[C@H]1C[C@H](O[C@@H]2/C(C)=C/C[C@@H]3C[C@@H](C[C@]4(CC[C@H](C)[C@@H](C5CCCCC5)O4)O3)OC(=O)[C@@H]3C=C(C)/C(=N/O)[C@H]4OC/C(=C\C=C\[C@@H]2C)[C@]43O)O[C@@H](C)[C@@H]1O`: the Potency result in [2], in test [3], in test [4], in test [5], in test [6] and in test [7] was “inactive” in each case.

On to `CC(=C\c1ccccc1)/C=C1/SC(=S)N(CC(=O)O)C1=O`, for which the Potency result in test [9], in test [3], in test [4], in test [5] and in test [6] was “inactive” throughout. The Potency in [2] was 21.1 µM (active).

Consider `O=C1CC[C@@H](C(=O)N2CSC[C@H]2C(=O)O)N1` ([pGlu]-[Thz]-OH), for which the Potency result in test [9], in test [2], in test [3], in [4], in test [5] and in [6] was “inactive” in each case. Further, the Potency result in test [7] is “inactive”.

Consider `C=C1C(=O)O[C@H]2[C@H]1CC/C(C)=C\CC[C@@]1(C)O[C@@H]21`, for which, in test [9], the Potency was 29.8 µM (active). Moreover, the Potency entry in test [3], in [4], in test [5], in [6] and in test [7] was “inactive” each time.

In the case of `CC(C)N=c1cc2n(-c3ccc(Cl)cc3)c3ccccc3nc-2cc1Nc1ccc(Cl)cc1`, the Potency entry in [2], in test [3], in test [4], in test [5], in test [6] and in test [7] was “inactive” in each case.
